The whole screen tested about 5,500 compounds, of which about 2,000 (36%) were called active. About 18% were inconclusive and are not listed. No stated cut-off is given here; in the data, active means normalized growth mostly below about 0.91 (no sharp cut-off); inconclusive means no clear call, values can overlap the other calls; inactive means mostly above about 0.92. The list shows a part of the results.
Experiment: chemical genetic growth profiling, strain panel (AID 1159580);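 further: tested at 20 µM; growth read once vehicle control cultures reached saturation at 30 °C; 1 = growth at the plate median or of vehicle wells; lower values mean less growth of the strain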
Conditions: growth OD

Measured: normalized growth

COC(=O)[C@@H]1C(O)CC[C@H]2CN3CCc4c([nH]c5ccccc45)[C@@H]3C[C@@H]21 (some centres not stated)
inactive: S. cerevisiae deletion strains, locus YJR075W, strain HOC1, hits give low values 0.993 | S. cerevisiae deletion strains, locus YKL009W, strain mrt4, hits give low values 0.968 | S. cerevisiae deletion strains, locus YKL068W, hits give low values 0.982 | S. cerevisiae deletion strains, locus YKL085W, strain MDH1 (second series), hits give low values 0.982 | S. cerevisiae deletion strains, locus YKL085W, strain MDH1, hits give low values 0.982 | S. cerevisiae deletion strains, locus YKL160W, strain elf1, hits give low values 1.01 | S. cerevisiae deletion strains, locus YKL190W, strain CNB1, hits give low values 0.994 | S. cerevisiae deletion strains, locus YKR001C, strain vps1, hits give low values 0.979 | S. cerevisiae deletion strains, locus YKR026C, strain gcn3, hits give low values 1.01 | S. cerevisiae deletion strains, locus YKR091W, strain srl3, hits give low values 1.02 | S. cerevisiae deletion strains, locus YLL001W, strain dnm1, hits give low values 1.02 | S. cerevisiae deletion strains, locus YLL026W, hits give low values 1.01 | S. cerevisiae deletion strains, locus YLL041C, strain sdh2, hits give low values 1.02 | S. cerevisiae deletion strains, locus YLR027C, strain aat2, hits give low values 1.01 | S. cerevisiae deletion strains, locus YLR039C, strain RIC1, hits give low values 0.977 | S. cerevisiae deletion strains, locus YLR058C, strain SHM2, hits give low values 0.988 | S. cerevisiae deletion strains, locus YLR102C, strain apc9, hits give low values 0.995 | S. cerevisiae deletion strains, locus YLR113W, strain HOG1, hits give low values 1 | S. cerevisiae deletion strains, locus YLR221C, strain rsa3, hits give low values 1 | S. cerevisiae deletion strains, locus YLR258W, strain gsy2, hits give low values 1.01 | S. cerevisiae deletion strains, locus YLR262C, strain YPT6 (second series), hits give low values 1 | S. cerevisiae deletion strains, locus YLR262C, strain YPT6, hits give low values 0.962 | S. cerevisiae deletion strains, locus YLR268W, strain sec22, hits give low values 1.01 | S. cerevisiae deletion strains, locus YLR320W, strain mms22, hits give low values 1.01 | S. cerevisiae deletion strains, locus YLR330W, strain CHS5, hits give low values 0.996 | S. cerevisiae deletion strains, locus YLR342W, strain FKS1 (second series), hits give low values 0.978 | S. cerevisiae deletion strains, locus YLR342W, strain FKS1, hits give low values 1.01 | S. cerevisiae deletion strains, locus YLR357W, strain rsc2, hits give low values 1.01 | S. cerevisiae deletion strains, locus YLR370C, strain arc18, hits give low values 1.02 | S. cerevisiae deletion strains, locus YLR371W, strain rom2, hits give low values 0.976 | S. cerevisiae deletion strains, locus YLR384C, strain iki3, hits give low values 1.02 | S. cerevisiae deletion strains, locus YLR418C, strain cdc73, hits give low values 1.05 | S. cerevisiae deletion strains, locus YML016C, strain PPZ1, hits give low values 0.983 | S. cerevisiae deletion strains, locus YML032C, strain rad52, hits give low values 0.971 | S. cerevisiae deletion strains, locus YML120C, strain ndi1, hits give low values 1.02 | S. cerevisiae deletion strains, locus YML124C, strain tub3, hits give low values 0.991 | S. cerevisiae deletion strains, locus YMR058W, strain fet3, hits give low values 1.01 | S. cerevisiae deletion strains, locus YMR078C, strain ctf18, hits give low values 0.988 | S. cerevisiae deletion strains, locus YMR125W, strain sto1, hits give low values 1 | S. cerevisiae deletion strains, locus YMR129W, hits give low values 1.01 | S. cerevisiae deletion strains, locus YMR205C, strain PFK2, hits give low values 1.03 | S. cerevisiae deletion strains, locus YMR223W, strain ubp8, hits give low values 0.97 | S. cerevisiae deletion strains, locus YMR231W, strain pep5, hits give low values 1.01 | S. cerevisiae deletion strains, locus YMR263W, strain SAP30, hits give low values 0.995 | S. cerevisiae deletion strains, locus YMR307W, strain GAS1, hits give low values 1 | S. cerevisiae deletion strains, locus YNL067W, strain RPL9B, hits give low values 1.01 | S. cerevisiae deletion strains, locus YNL071W, strain lat1, hits give low values 1.02 | S. cerevisiae deletion strains, locus YNL128W, strain TEP1, hits give low values 1 | S. cerevisiae deletion strains, locus YNL153C, strain GIM3, hits give low values 1.01 | S. cerevisiae deletion strains, locus YNL183C, strain NPR1, hits give low values 0.973 | S. cerevisiae deletion strains, locus YNL209W, strain ssb2, hits give low values 1.01 | S. cerevisiae deletion strains, locus YNL233W, strain BNI4, hits give low values 1.01 | S. cerevisiae deletion strains, locus YNL248C, strain rpa49, hits give low values 1.01 | S. cerevisiae deletion strains, locus YNL250W, strain rad50, hits give low values 0.975 | S. cerevisiae deletion strains, locus YNL271C, strain bni1, hits give low values 0.987 | S. cerevisiae deletion strains, locus YNL298W, strain CLA4, hits give low values 0.975 | S. cerevisiae deletion strains, locus YNL307C, strain MCK1, hits give low values 0.996 | S. cerevisiae deletion strains, locus YNL322C, strain KRE1 (second series), hits give low values 1.01 | S. cerevisiae deletion strains, locus YNL322C, strain KRE1, hits give low values 0.99 | S. cerevisiae deletion strains, locus YNR049C, strain mso1, hits give low values 1.01 | S. cerevisiae deletion strains, locus YNR052C, strain pop2, hits give low values 0.989 | S. cerevisiae deletion strains, locus YOL006C, strain TOP1, hits give low values 1.01 | S. cerevisiae deletion strains, locus YOL012C, strain htz1 0.815 | S. cerevisiae deletion strains, locus YOL147C, strain pex11, hits give low values 0.99 | S. cerevisiae deletion strains, locus YOR001W, strain rrp6, hits give low values 1.02 | S. cerevisiae deletion strains, locus YOR061W, strain CKA2, hits give low values 0.996 | S. cerevisiae deletion strains, locus YOR069W, strain VPS5, hits give low values 0.992 | S. cerevisiae deletion strains, locus YOR070C, strain gyp1, hits give low values 1.02 | S. cerevisiae deletion strains, locus YOR080W, strain dia2, hits give low values 1.01 | S. cerevisiae deletion strains, locus YOR083W, strain WHI5, hits give low values 1 | S. cerevisiae deletion strains, locus YOR106W, strain vam3, hits give low values 0.997 | S. cerevisiae deletion strains, locus YOR136W, strain idh2, hits give low values 0.99 | S. cerevisiae deletion strains, locus YOR144C, strain elg1, hits give low values 0.983 | S. cerevisiae deletion strains, locus YOR184W, strain ser1, hits give low values 0.981 | S. cerevisiae deletion strains, locus YOR231W, strain MKK1, hits give low values 1.02 | S. cerevisiae deletion strains, locus YOR265W, strain rbl2, hits give low values 0.998 | S. cerevisiae deletion strains, locus YOR270C, strain vph1, hits give low values 1 | S. cerevisiae deletion strains, locus YOR290C, strain snf2, hits give low values 0.971 | S. cerevisiae deletion strains, locus YOR316C, strain cot1, hits give low values 0.981 | S. cerevisiae deletion strains, locus YPL051W, strain arl3, hits give low values 0.995 | S. cerevisiae deletion strains, locus YPL055C, strain LGE1, hits give low values 1.01 | S. cerevisiae deletion strains, locus YPL078C, strain atp4, hits give low values 1.03 | S. cerevisiae deletion strains, locus YPL106C, strain sse1, hits give low values 1 | S. cerevisiae deletion strains, locus YPL240C, strain hsp82, hits give low values 1.01 | S. cerevisiae deletion strains, locus YPL241C, strain CIN2, hits give low values 0.99 | S. cerevisiae deletion strains, locus YPL256C, strain CLN2, hits give low values 1 | S. cerevisiae deletion strains, locus YPR119W, strain clb2, hits give low values 0.994 | S. cerevisiae deletion strains, locus YPR141C, strain kar3, hits give low values 0.981 | S. cerevisiae deletion strains, locus YPR163C, strain tif3, hits give low values 0.988 | S. cerevisiae deletion strains, locus YPR167C, strain met16, hits give low values 0.994 | S. cerevisiae deletion strains, strain wtn01, hits give low values 0.995 | S. cerevisiae strains, strain wild type, hits give low values 0.998

Reference: PubChem BioAssay AID1159580 (chemical genetic matrix, 2015)
